Drawing on the supplement of paper PMC10042075, this text covers cell viability for 29 compounds.

Where “and” joins values, the source holds several entries; their conditions need not be identical. Equal entries are not always repeated. Structures can show the parent of a compound that is named as a salt. ± gives the standard deviation of the averaged measurements.

This test relates to LASCPC-01. Description: cell viability relative to DMSO control (fraction); higher = less growth inhibition (more viable cells). As to conditions: 2 µM; 72 h. Put shortly: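 LASCPC-01 human prostate cancer cells were cultured at 37°C and 5% CO2 in modified HITES medium containing 5% fetal bovine serum, then seeded into 384-well plates and exposed to each compound at 2 μM for 72 hours. Viability was measured by CellTiter-Glo luminescence and reported as the ratio of compound-treated signal to solvent-only signal. Each measurement was done in three replicates, and the table lists only serotonin-pathway compounds from a 7315-compound library.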
For the compound `CCOc1cc(N)c(Cl)cc1C(=O)NCC1CN(Cc2ccc(F)cc2)CCO1` (centres undefined) [Mosapride Citrate], the cell viability was 0.912.
Compound `CN(C)CCC[C@@]1(c2ccc(F)cc2)OCc2cc(C#N)ccc21` [Escitalopram Oxalate] had a cell viability of 0.982.
In the case of `CC1CCN(CC[C@H]2CCCN2S(=O)(=O)c2cccc(O)c2)CC1` it was 0.707 and 0.855; in that of `Cc1cc2c(s1)Nc1ccccc1N=C2N1CCN(C)CC1` [Olanzapine], 1.02 ± 0.042; in that of `OC(CN1CCN(c2cccc(Cl)c2)CC1)C(c1ccccc1)c1ccccc1` (centres undefined), 0.778.
In the case of `CN(C)[C@@H]1CCc2[nH]c3ccc(NC(=O)c4ccc(F)cc4)cc3c2C1` it was 0.693; in that of `CC(CN1c2ccccc2Sc2ccccc21)N(C)C` (centres undefined) [Promethazine], 1.11; in that of `CN[C@H]1CC[C@@H](c2ccc(Cl)c(Cl)c2)c2ccccc21` [Sertraline hydrochloride], 0.958.
Compound `CN1CCC(=C2c3ccccc3CCc3sccc32)CC1` [Pizotifen] registered a cell viability of 0.586.
Turning to `Cn1c(=O)cnn(CCCCN2CCN(c3ncccn3)CC2)c1=O` [Eptapirone], the cell viability was determined as 0.947.
In turn, `CN1CCC(=C2c3ccccc3C=Cc3ccccc32)CC1` [Cyproheptadine hydrochloride] yielded a cell viability of 1.14.
In the case of `N=C(N)NC(=N)Nc1ccccc1` [Phenylbiguanide] it was 0.637.
As for `Cc1cnc(CNCC2(F)CCN(C(=O)c3ccc(F)c(Cl)c3)CC2)nc1`, the cell viability came to 0.989.
Consider `CN1CCCCC1CCN1c2ccccc2Sc2ccc([S+](C)[O-])cc21` (centres undefined) [Mesoridazine Besylate], for which the cell viability was found to be 1.07.
Compound `CN(C)CCc1c[nH]c2ccc(CS(=O)(=O)N3CCCC3)cc12` [Almotriptan Malate] displayed a cell viability of 0.818.
In the case of `CN(C)C/C=C(/c1ccc(Br)cc1)c1cccnc1` [Zimelidine dihydrochloride] it was 1.01.
In the case of `O=C(c1ccc(F)cc1)C1CCN(CCn2c(=O)[nH]c3ccccc3c2=O)CC1` [Ketanserin] it was 0.968; in that of `c1ccc2c(c1)CC(N1CCN(c3cccc4c3OCCO4)CC1)C2`, 0.835.
As for `COc1ccccc1N1CCN(CCN(C(=O)c2ccc(F)cc2)c2ccccn2)CC1` [p-MPPF dihydrochloride], the figure is 0.362; as for `CNS(=O)(=O)CCc1ccc2[nH]cc(C3CCN(C)CC3)c2c1` [Naratriptan], 1.03; as for `CN1CC2c3ccccc3Oc3ccc(Cl)cc3C2C1` (centres undefined) [Asenapine], 0.974.
`NC(N)=NC(N)=Nc1cccc(Cl)c1` [1-(m-Chlorophenyl)-biguanide hydrochloride] yielded a cell viability of 1.03.
As for `Clc1ccc2c(c1)N=C(N1CCNCC1)c1ccccc1N2` [N-Desmethylclozapine], the figure is 0.907; as for `N[C@@H](Cc1c[nH]c2ccc(O)cc12)C(=O)O` [5-Hydroxy-L-tryptophan], 1.04.
In the case of `O=S(=O)(c1ccccc1)c1cnc2c(N3CCNCC3)cccc2c1` it was 0.879; in that of `O=C(c1ccc(F)cc1)C1CCN(CCn2c(=O)[nH]c3ccccc3c2=O)CC1` [Ketanserin tartrate], 0.737; in that of `COC(=O)[C@H]1[C@H]2C[C@@H]3c4[nH]c5cc(OC)ccc5c4CCN3C[C@H]2C[C@@H](OC(=O)c2cc(OC)c(OC)c(OC)c2)[C@@H]1OC` [Reserpine], 0.918.
As for `CNc1cc(NS(=O)(=O)c2ccc(N)cc2)nc(NC)n1` [Ro 04-6790 dihydrochloride], the cell viability stood at 1.03.
As for `COc1cc(/C=C/C(=O)NCCn2c(C(F)(F)F)cc3ccccc32)cc(OC)c1OC`, the cell viability is 0.968.
